According to the supplement of paper PMC8728848:
About 410 targets per protein were measured; listed, in parts, are those with the strongest signals and a random draw of the rest.

Tests used:
Assay in all cases: glycan array binding signal (z-score within array); higher = stronger binding
Conditions in all cases: glycan notation: IUPAC condensed, linker removed
Fuc(a1-2)Gal(b1-3)GlcNAc = biological target: Fuc(a1-2)Gal(b1-3)GlcNAc
How it was run: (§1)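 Columns mapping to the same glycan were averaged after glycan names were converted to IUPAC-condensed notation. The data come from 3228 arrays in the Consortium for Functional Glycomics database, limited to those with an available protein sequence. Binding is reported as a within-array Z-score averaged across arrays of one protein sequence and across linkers.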

[1] = biological target: Fuc(a1-2)Gal(b1-3)GlcNAc(b1-2)Man(a1-3)[Fuc(a1-2)Gal(b1-3)GlcNAc(b1-2)Man(a1-6)]Man(b1-4)GlcNAc(b1-4)GlcNAc
How it was run: as §1

Fuc(a1-2)Gal(b1-4)Glc6S = biological target: Fuc(a1-2)Gal(b1-4)Glc6S
How it was run: as §1

[2] = biological target: Fuc(a1-2)Gal(b1-4)GlcNAc(b1-3)Gal(b1-4)GlcNAc(b1-3)Gal(b1-4)GlcNAc
How it was run: as §1

[3] = biological target: Fuc(a1-2)Gal(b1-4)[Fuc(a1-3)]GlcNAc(b1-2)Man(a1-3)[Fuc(a1-2)Gal(b1-4)[Fuc(a1-3)]GlcNAc(b1-2)Man(a1-6)]Man(b1-4)GlcNAc(b1-4)GlcNAc
How it was run: as §1

[4] = biological target: Fuc(a1-2)[Gal(a1-3)]Gal(b1-4)GlcNAc(b1-2)Man(a1-3)[Fuc(a1-2)[Gal(a1-3)]Gal(b1-4)GlcNAc(b1-2)Man(a1-6)]Man(b1-4)GlcNAc(b1-4)GlcNAc
How it was run: as §1

[5] = biological target: Fuc(a1-3)[Gal3S(b1-4)]Glc6S
How it was run: as §1

[6] = biological target: Fuc(a1-3)[Gal3S(b1-4)]GlcNAc
How it was run: as §1

[7] = biological target: Fuc(a1-3)[Neu5Ac(a2-3)]Gal(b1-4)GlcNAc(b1-3)GalNAc
How it was run: as §1

Gal(a1-3)Gal(b1-4)Glc = biological target: Gal(a1-3)Gal(b1-4)Glc
How it was run: as §1

[8] = biological target: Gal(a1-3)Gal(b1-4)[Fuc(a1-3)]GlcNAc(b1-2)Man(a1-3)[Gal(a1-3)Gal(b1-4)[Fuc(a1-3)]GlcNAc(b1-2)Man(a1-6)]Man(b1-4)GlcNAc(b1-4)GlcNAc
How it was run: as §1

[9] = biological target: Gal(b1-3)[Fuc(a1-4)]GlcNAc(b1-2)Man(a1-3)[Gal(b1-3)[Fuc(a1-4)]GlcNAc(b1-2)Man(a1-6)]Man(b1-4)GlcNAc(b1-4)GlcNAc
How it was run: as §1

Gal3S6S(b1-4)GlcNAc6S = biological target: Gal3S6S(b1-4)GlcNAc6S
How it was run: as §1

Gal6S(b1-4)GlcNAc6S = biological target: Gal6S(b1-4)GlcNAc6S
How it was run: as §1

[10] = biological target: GalNAc(b1-3)Gal(a1-4)Gal(b1-4)GlcNAc(b1-3)Gal(b1-4)Glc
How it was run: as §1

[11] = biological target: GalNAc(b1-4)GlcNAc(b1-2)Man(a1-3)[GalNAc(b1-4)GlcNAc(b1-2)Man(a1-6)]Man(b1-4)GlcNAc(b1-4)GlcNAc
How it was run: as §1

[12] = biological target: GlcNAc(b1-3)[GlcNAc(b1-6)]GalNAc
How it was run: as §1

[13] = biological target: GlcNAc(b1-6)Gal(b1-4)GlcNAc
How it was run: as §1

GlcNAc3Prop(b1-4)GlcNAc = biological target: GlcNAc3Prop(b1-4)GlcNAc
How it was run: as §1

[14] = biological target: GlcNAc6S(b1-3)Gal(b1-4)GlcNAc
How it was run: as §1

[15] = biological target: Man(a1-2)Man(a1-2)Man(a1-6)[Man(a1-3)]Man
How it was run: as §1

[16] = biological target: Man(a1-2)Man(a1-3)[Man(a1-2)Man(a1-6)]Man
How it was run: as §1

[17] = biological target: Man(a1-3)[Man(a1-6)]Man(a1-6)[Man(a1-2)Man(a1-3)]Man(b1-4)GlcNAc(b1-4)GlcNAc
How it was run: as §1

[18] = biological target: Man(a1-3)[Man(a1-6)]Man(a1-6)[Man(a1-3)]Man(b1-4)GlcNAc(b1-4)GlcNAc
How it was run: as §1

Neu5Ac(a2-3)Gal(b1-4)Glc = biological target: Neu5Ac(a2-3)Gal(b1-4)Glc
How it was run: as §1

[19] = biological target: Neu5Ac(a2-3)Gal(b1-4)GlcNAc6S
How it was run: as §1

[20] = biological target: Neu5Ac(a2-3)Gal(b1-4)[Fuc(a1-3)]GlcNAc
How it was run: as §1

[21] = biological target: Neu5Ac(a2-3)Gal6S(b1-4)GlcNAc
How it was run: as §1

[22] = biological target: Neu5Ac(a2-3)Gal6S(b1-4)[Fuc(a1-3)]GlcNAc
How it was run: as §1

[23] = biological target: Neu5Ac(a2-3)[GalNAc(b1-4)]Gal(b1-4)GlcNAc
How it was run: as §1

[24] = biological target: Neu5Ac(a2-6)Gal(b1-4)GlcNAc(b1-3)Gal(b1-3)GlcNAc
How it was run: as §1

[25] = biological target: Neu5Ac(a2-6)Gal(b1-4)GlcNAc(b1-3)Gal(b1-4)GlcNAc
How it was run: as §1

[26] = biological target: Neu5Ac(a2-6)Gal(b1-4)GlcNAc(b1-3)Gal(b1-4)[Fuc(a1-3)]GlcNAc(b1-3)Gal(b1-4)[Fuc(a1-3)]GlcNAc
How it was run: as §1

B1: StdA (Salmonella typhimurium), Q8Z3Z0 (protein)
chain: MAAAGMMYGASVFAADTTPTAGPFGSGKILFTGTITNSPCDIAPGDDAITVPFGQISYRKLNTANATTDSKPFTIHLQNCAFDPNETTIAGSAGKMSKVTVSFSGTADTSGKAYVSTGSAQHVGVQLLKGDNTSLITPNTPMPDGDAQQLQAGNNELNFFARLIALTDAATPGDVNASVTYTLKYL
Q: What does the source list for B1?
A: glycan array binding signal (z-score) (Fuc(a1-2)Gal(b1-3)GlcNAc): -0.15; glycan array binding signal (z-score) [1]: 10.3; glycan array binding signal (z-score) (Fuc(a1-2)Gal(b1-4)Glc6S): 0.205; glycan array binding signal (z-score) [2]: 0.168; glycan array binding signal (z-score) [3]: 2.3; glycan array binding signal (z-score) [4]: -0.604; glycan array binding signal (z-score) [5]: 6.5; glycan array binding signal (z-score) [6]: 0.034; glycan array binding signal (z-score) [7]: 4.78; glycan array binding signal (z-score) (Gal(a1-3)Gal(b1-4)Glc): 0.257; glycan array binding signal (z-score) [8]: 4.97; glycan array binding signal (z-score) [9]: 5.67; glycan array binding signal (z-score) (Gal3S6S(b1-4)GlcNAc6S): -0.494; glycan array binding signal (z-score) (Gal6S(b1-4)GlcNAc6S): -0.164; glycan array binding signal (z-score) [10]: 0.837; glycan array binding signal (z-score) [11]: 3.5; glycan array binding signal (z-score) [12]: 0.036; glycan array binding signal (z-score) [13]: 0.557; glycan array binding signal (z-score) (GlcNAc3Prop(b1-4)GlcNAc): -0.424; glycan array binding signal (z-score) [14]: 1.03; glycan array binding signal (z-score) [15]: -0.088; glycan array binding signal (z-score) [16]: -0.749; glycan array binding signal (z-score) [17]: -0.109; glycan array binding signal (z-score) [18]: -0.131; glycan array binding signal (z-score) (Neu5Ac(a2-3)Gal(b1-4)Glc): -0.372; glycan array binding signal (z-score) [19]: -0.404; glycan array binding signal (z-score) [20]: -0.614; glycan array binding signal (z-score) [21]: -0.214; glycan array binding signal (z-score) [22]: -0.437; glycan array binding signal (z-score) [23]: -0.022; glycan array binding signal (z-score) [24]: -0.819; glycan array binding signal (z-score) [25]: -0.14; glycan array binding signal (z-score) [26]: 0.009
